Common to all, as to set-up: scale not given: direction of the effect not stated beside the values
Experiment [1] has as its target Protein translocase subunit SecA (Escherichia coli (strain K12)) (UniProt P10408). The experiment can be described thus: Assay to Identify E. coli SecA ATPase Inhibitors. The format is functional. To be noted: 30 µM.
Experiment [2] has as its target T1, Ubiquitin-activating enzyme e1, putative (Leishmania donovani (strain BPK282A1)) (UniProt E9BSI1).
T1 sequence (whole entry): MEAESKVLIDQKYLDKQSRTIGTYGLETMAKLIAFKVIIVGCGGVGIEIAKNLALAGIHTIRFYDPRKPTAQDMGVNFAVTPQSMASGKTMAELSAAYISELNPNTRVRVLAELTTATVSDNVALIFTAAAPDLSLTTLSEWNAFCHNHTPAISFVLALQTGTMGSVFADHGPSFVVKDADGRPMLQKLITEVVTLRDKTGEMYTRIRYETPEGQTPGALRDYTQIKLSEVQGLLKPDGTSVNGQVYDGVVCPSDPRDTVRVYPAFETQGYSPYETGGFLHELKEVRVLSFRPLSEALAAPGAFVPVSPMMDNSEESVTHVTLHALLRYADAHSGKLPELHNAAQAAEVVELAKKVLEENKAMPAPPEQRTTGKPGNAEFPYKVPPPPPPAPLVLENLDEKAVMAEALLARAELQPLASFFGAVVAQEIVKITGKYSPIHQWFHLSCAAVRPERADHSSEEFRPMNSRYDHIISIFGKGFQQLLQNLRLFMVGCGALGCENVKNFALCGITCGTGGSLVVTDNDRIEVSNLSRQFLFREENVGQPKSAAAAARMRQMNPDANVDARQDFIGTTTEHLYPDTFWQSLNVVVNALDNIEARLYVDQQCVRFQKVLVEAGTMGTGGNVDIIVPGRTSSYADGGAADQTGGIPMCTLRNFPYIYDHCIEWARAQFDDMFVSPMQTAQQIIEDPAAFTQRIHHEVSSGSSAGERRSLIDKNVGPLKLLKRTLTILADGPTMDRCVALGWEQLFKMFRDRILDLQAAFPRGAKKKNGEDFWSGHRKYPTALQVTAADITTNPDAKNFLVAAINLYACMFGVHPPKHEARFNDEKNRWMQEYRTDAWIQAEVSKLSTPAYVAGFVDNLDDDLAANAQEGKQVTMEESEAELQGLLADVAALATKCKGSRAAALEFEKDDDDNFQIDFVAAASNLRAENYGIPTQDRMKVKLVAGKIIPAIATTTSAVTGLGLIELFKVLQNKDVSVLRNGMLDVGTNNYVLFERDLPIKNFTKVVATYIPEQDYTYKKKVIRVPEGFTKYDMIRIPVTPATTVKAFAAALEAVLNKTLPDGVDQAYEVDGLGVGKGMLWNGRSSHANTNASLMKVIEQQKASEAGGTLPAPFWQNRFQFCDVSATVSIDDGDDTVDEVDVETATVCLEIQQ
The experiment can be described thus: Leishmania donovani Ubiquitin Activating Enzyme (LdE1). The format is functional. To be noted: 30 µM.

In experiment [3] the target is AMP-activated protein kinase, AMPK (Homo sapiens) (UniProt P54646+O43741+P54619+Q9UGJ0+Q9Y478+Q13131+Q9UGI9). The experiment can be described thus: AMP-dependent Kinase enzyme assay. An in vitro enzyme assay that detects ADP turnover that is directly proportional to AMPK activity. This uses naive AMPK that is activated during the assay with MK-8722. The format is functional. To be noted: 30 µM.

In experiment [4] the target is Sialic acid-binding Ig-like lectin 9 (Homo sapiens) (UniProt Q9Y336). Nature of the experiment: Hs-Siglec9 ALPHAscreen SOP 20170721. To be noted: 10 µM. A general note: Bead proximity is the source of the signal in Alpha formats.
Sequence of Sialic acid-binding Ig-like lectin 9 (Homo sapiens) (Q9Y336 whole entry): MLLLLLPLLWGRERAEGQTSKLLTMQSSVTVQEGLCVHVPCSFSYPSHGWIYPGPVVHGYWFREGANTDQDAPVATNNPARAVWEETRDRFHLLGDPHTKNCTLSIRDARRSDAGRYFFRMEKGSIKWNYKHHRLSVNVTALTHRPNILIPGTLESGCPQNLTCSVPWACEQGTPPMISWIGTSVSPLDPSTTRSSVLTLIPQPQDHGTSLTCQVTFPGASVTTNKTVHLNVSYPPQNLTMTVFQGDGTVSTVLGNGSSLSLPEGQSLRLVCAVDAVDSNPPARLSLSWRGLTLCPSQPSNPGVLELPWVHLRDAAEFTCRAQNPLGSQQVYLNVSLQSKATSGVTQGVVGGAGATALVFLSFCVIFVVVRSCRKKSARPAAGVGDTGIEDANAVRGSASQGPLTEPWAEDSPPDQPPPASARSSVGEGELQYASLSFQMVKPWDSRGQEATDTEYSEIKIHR
A further experiment relates to Trypanosoma cruzi. The experiment can be described thus: Trypanosoma cruzi phosphomannomutase and mannose-1-phosphate guanylyltransferase assay. The experiment is classed as functional. To be noted: 10 µM.
Experiment [5] has as its target T2, Arginase-2, mitochondrial (Homo sapiens) (UniProt P78540).
T2 sequence (whole entry): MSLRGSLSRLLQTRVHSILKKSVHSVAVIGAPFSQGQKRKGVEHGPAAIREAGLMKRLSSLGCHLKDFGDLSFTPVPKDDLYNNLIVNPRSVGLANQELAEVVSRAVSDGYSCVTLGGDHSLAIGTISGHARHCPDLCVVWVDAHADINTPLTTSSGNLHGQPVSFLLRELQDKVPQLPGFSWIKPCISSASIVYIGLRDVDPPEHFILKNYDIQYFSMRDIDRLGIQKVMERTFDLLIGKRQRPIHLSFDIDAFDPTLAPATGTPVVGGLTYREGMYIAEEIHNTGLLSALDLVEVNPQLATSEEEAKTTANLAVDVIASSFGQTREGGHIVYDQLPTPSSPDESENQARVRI
Nature of the experiment: in vitro enzyme assay to detect the production of urea directly proportional to the activity of Arginase II. Also: in the data most compounds retested in dose-response had high values. To be noted: 33.3 µM. The experiment is classed as functional.

Experiment [6] concerns the target T3, Proteasome subunit beta (Trypanosoma cruzi) (UniProt O96673).
T3 sequence (whole entry): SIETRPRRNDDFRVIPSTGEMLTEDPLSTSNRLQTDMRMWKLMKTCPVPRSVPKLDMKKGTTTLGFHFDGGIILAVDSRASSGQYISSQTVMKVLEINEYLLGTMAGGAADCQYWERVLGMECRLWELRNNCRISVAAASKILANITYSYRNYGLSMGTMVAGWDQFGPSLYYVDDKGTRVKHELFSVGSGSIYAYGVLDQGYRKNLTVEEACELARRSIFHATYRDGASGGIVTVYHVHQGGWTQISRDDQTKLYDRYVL
The experiment can be described thus: Trypanosoma cruzi proteasome chymotrypsin-like activity (TcProtChymo) assay. Also: in the data most compounds retested in dose-response had high values. The experiment is classed as functional. To be noted: 9.37 µM.

The species named for the next experiment is Homo sapiens. The experiment can be described thus: To identify inhibition of the IFN signalling (Jak-Stat) pathway via expression of an eGFP reporter gene under the control of an IFN-stimulated response element (ISRE) containing MxA promoter. To be noted: 30 µM. The format is functional. For orientation: In a reporter assay the amount or activity of a reporter protein is the signal.

The target in experiment [7] is T4, Tyrosyl-tRNA synthetase, putative (Trypanosoma cruzi (strain CL Brener)) (UniProt Q4DSP6).
T4 sequence (whole entry): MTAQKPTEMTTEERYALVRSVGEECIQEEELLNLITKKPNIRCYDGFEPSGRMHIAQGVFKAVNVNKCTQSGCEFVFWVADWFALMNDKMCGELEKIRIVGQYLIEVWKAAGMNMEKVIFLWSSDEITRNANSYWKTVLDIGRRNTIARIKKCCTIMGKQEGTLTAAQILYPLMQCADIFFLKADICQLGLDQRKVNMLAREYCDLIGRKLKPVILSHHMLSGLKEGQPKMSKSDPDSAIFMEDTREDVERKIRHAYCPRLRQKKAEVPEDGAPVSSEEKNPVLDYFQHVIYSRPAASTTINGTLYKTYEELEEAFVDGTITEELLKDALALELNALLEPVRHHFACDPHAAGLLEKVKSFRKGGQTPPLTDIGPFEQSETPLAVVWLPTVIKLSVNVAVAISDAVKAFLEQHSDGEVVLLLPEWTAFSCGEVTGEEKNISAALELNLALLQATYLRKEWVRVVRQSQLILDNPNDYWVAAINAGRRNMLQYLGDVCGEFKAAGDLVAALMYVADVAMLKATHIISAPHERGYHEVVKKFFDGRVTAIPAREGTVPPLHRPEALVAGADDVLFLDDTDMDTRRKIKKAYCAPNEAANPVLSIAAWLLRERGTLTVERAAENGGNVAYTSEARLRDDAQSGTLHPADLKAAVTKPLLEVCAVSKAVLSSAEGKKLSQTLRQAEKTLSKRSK
The experiment can be described thus: Trypanosoma cruzi tyrosyl tRNA synthetase (TcYRS) _High Tyrosine SOP. Also: in the data most compounds retested in dose-response had high values. The format is functional. To be noted: 30 µM.

Experiment [8] addresses T4, Tyrosyl-tRNA synthetase, putative (Trypanosoma cruzi (strain CL Brener)). The experiment can be described thus: Trypanosoma cruzi tyrosyl tRNA synthetase (TcYRS) SOP. The format is functional. To be noted: 30 µM.
The target of experiment [9] is Chromo domain-containing protein 1 (Saccharomyces cerevisiae (strain ATCC 204508 / S288c) (Baker's yeast)) (UniProt P32657). Nature of the experiment: ScCHD-1 Enzyme Inhibition Assay. Also: in the data most compounds retested in dose-response had high values. The format is functional. To be noted: 30 µM.
Sequence of Chromo domain-containing protein 1 (Saccharomyces cerevisiae (strain ATCC 204508 / S288c) (Baker's yeast)) (P32657 whole entry, the tested form may be a part): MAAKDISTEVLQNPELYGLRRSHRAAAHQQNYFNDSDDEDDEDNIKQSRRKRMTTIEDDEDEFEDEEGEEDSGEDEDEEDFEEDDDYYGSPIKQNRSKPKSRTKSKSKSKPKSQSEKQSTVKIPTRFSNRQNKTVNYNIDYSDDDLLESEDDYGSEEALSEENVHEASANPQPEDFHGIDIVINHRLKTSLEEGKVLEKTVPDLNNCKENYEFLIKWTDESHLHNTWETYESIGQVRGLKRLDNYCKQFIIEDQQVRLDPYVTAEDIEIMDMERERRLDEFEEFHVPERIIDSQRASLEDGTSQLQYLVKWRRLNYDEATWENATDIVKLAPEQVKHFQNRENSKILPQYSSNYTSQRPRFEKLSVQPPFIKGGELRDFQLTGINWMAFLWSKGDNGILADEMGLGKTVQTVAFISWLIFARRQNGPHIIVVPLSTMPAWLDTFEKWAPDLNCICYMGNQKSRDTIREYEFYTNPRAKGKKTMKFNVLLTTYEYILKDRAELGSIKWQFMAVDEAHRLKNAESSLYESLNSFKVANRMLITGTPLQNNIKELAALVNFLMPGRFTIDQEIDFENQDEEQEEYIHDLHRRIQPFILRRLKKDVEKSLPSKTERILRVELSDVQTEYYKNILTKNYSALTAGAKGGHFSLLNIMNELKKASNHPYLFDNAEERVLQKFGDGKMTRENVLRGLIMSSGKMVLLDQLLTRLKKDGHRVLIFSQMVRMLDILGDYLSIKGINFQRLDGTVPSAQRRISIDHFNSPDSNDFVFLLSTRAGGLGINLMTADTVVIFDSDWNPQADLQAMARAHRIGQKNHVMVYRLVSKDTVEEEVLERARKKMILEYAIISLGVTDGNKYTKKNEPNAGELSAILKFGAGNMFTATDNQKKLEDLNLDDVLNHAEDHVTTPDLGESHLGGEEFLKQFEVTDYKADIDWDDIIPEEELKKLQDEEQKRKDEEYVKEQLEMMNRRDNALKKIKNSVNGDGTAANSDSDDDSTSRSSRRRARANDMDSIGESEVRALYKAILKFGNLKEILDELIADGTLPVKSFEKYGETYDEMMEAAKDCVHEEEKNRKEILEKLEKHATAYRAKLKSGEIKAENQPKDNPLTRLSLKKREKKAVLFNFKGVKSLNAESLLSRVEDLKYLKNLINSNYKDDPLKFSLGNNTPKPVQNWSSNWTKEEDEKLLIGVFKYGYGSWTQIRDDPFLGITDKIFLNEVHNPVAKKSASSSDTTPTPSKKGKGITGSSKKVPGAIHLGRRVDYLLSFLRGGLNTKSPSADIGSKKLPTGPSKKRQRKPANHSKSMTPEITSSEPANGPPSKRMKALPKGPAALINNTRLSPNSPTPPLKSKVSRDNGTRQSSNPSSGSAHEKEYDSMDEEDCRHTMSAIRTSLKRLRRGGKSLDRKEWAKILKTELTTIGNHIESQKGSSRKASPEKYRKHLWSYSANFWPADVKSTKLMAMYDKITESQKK

Here are results for ten molecules from ChEMBL document CHEMBL3988442, “University of Dundee, Small-Polar-MMV Screening Library” (2021).

Each structure is given as a SMILES string. For some assays here: Results with a measured potency or affinity are listed apart.

Sequence of Protein translocase subunit SecA (Escherichia coli (strain K12)) (P10408 whole entry): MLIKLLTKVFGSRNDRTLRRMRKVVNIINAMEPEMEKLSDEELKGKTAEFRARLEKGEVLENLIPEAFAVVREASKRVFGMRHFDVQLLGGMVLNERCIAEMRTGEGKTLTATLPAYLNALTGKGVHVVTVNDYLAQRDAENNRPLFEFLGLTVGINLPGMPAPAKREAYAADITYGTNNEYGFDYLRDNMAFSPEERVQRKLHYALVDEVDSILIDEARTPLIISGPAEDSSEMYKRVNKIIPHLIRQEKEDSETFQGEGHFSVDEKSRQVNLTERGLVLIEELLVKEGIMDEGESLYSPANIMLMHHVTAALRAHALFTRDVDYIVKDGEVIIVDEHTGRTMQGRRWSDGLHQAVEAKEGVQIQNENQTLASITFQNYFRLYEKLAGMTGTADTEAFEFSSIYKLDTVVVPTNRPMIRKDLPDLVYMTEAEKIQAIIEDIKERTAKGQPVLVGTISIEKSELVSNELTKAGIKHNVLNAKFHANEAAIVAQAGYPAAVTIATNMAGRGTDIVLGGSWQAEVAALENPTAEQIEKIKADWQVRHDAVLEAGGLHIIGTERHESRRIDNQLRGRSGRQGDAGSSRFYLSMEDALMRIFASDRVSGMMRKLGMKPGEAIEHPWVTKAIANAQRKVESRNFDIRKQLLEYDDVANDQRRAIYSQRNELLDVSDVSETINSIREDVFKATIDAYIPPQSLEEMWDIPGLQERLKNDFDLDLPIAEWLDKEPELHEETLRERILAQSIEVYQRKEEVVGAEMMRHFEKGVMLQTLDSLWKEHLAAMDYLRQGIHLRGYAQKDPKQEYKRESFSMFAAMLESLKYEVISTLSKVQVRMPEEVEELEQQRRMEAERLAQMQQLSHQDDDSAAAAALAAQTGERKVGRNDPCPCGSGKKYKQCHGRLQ

As for `O=C(O)CCc1cc2n(n1)CCCN(C(=O)c1ccc3cc[nH]c3c1)C2`, the Percent Effect was -2.97% in [1]; 16.2% in [2]; -5.19% in experiment [3]; 10.7% in [4]; 4.05% with Trypanosoma cruzi; 10.5% in experiment [5]. In addition, the Percent Effect is 11.9% in [6]; -2.64% in the experiment filed under Homo sapiens; 7.94% in [7]; 17.1% in [8]; -3.38% in experiment [9].
As to `CN(c1ccc(C(=O)NCCCN2CCOCC2)c(Cl)c1)S(C)(=O)=O`, the Percent Effect in experiment [1] was -5.85%; in experiment [2], 5.2%; in experiment [3] it was -0.453%; in experiment [4] it was 13.2%; in the experiment on Trypanosoma cruzi, 4.23%; in [5], -13.8%. In addition, the Percent Effect was 7.16% in experiment [6]; -1.2% in the experiment filed under Homo sapiens; 5.38% in experiment [7]; 11.1% in experiment [8]; -6.36% in [9].
Regarding `Cc1nccnc1N1CC[C@@H](NC(=O)c2cnccn2)[C@H](O)C1`, the Percent Effect was -5.54% in experiment [1]; 13.5% in experiment [2]; -3.54% in experiment [3]; 17.2% in experiment [4]; 7.53% in the experiment with Trypanosoma cruzi; 2.86% in [5]. Besides, the Percent Effect in experiment [6] was 3.62%; in the experiment listed under Homo sapiens, 2.71%; in experiment [7] it was 2.65%; in experiment [8], 14.6%; in experiment [9], -0.902%.
Turning to `CN(C)C(=O)N1C[C@@H]2CC[C@H](C1)N(C(=O)CCCn1cncn1)C2`, the Percent Effect in [1] is -2.38%; in experiment [2] it was 2.7%; in experiment [3] it was 0.473%; in experiment [4] it was 0.611%; with Trypanosoma cruzi, 1.74%; in experiment [5] it was 1.43%. Moreover, the Percent Effect in experiment [6] was 19%; in the experiment filed under Homo sapiens it was -5.66%; in experiment [7], 8.99%; in [8], 21.9%; in experiment [9] it was -3.6%.
On to `CC(Cn1ccnc1)NC(=O)N1CCN(Cc2cccnc2)CC1` (stereo not given), for which the Percent Effect in experiment [1] is -5%; in experiment [2], 18.4%; in experiment [3], -6.12%; in experiment [4], 5.79%; in the experiment on Trypanosoma cruzi, 8.46%; in [5], -3.83%. Besides, the Percent Effect in [6] is 11.5%; in the experiment listed under Homo sapiens, 4.46%; in [7] it was 7.35%; in experiment [8] it was 19.5%; in experiment [9], -10.3%.
`O=C(NC[C@H]1OC[C@@H]2CCN(Cc3ccco3)C[C@@H]21)c1ccsc1`: the Percent Effect in experiment [1] was -1.93%; in [2] it was 8.22%; in [3], -0.185%; in experiment [4], 8.5%; with Trypanosoma cruzi, 4.17%; in experiment [5] it was -9.58%. Moreover, the Percent Effect in [6] is 11.2%; in the experiment filed under Homo sapiens it was -6.7%; in experiment [7], 6.25%; in experiment [8], 8.64%; in experiment [9], -1.63%.
For the molecule `O=C(COc1coc(CN2CCCCC2)cc1=O)Nc1ccccc1Cl`, the Percent Effect in experiment [1] was -4.47%; in [2], 4%; in experiment [3] it was 6.82%; in experiment [4], 3.14%; in the experiment with Trypanosoma cruzi, -2.16%; in experiment [5], -8.28%. Besides, the Percent Effect is 12.2% in experiment [6]; -3.22% in the experiment listed under Homo sapiens; 10.6% in experiment [7]; 12.8% in experiment [8]; 0.706% in experiment [9].
Consider `O=C(NC1CC1)[C@H]1CC[C@@H]2[C@@H](CCN2c2ncc(F)cn2)O1`, for which the Percent Effect is -3.27% in experiment [1]; 2.6% in [2]; 0.23% in experiment [3]; 1.05% in [4]; -0.688% in the experiment on Trypanosoma cruzi; -2.76% in [5]. The Percent Effect worked out at 4.16% in experiment [6]; 11% in the experiment filed under Homo sapiens; 3.23% in experiment [7]; 1.24% in [8]; 134% in [9].
Consider `COCCNC(=O)[C@H]1C[C@@H]2CCN(Cc3ccoc3)C[C@H]2O1`, for which the Percent Effect in experiment [1] was -1.42%; in experiment [2], 8.11%; in experiment [3], 5.25%; in experiment [4], -7.78%; in the experiment on Trypanosoma cruzi, -8.7%; in experiment [5] it was 7.96%. The Percent Effect in experiment [6] was 23.2%; in the experiment filed under Homo sapiens, 2.97%; in [7] it was 0%; in experiment [8] it was 7.69%; in [9], -1.51%.
Consider `Nc1cc(CCCNC(=O)NC2CC2)nn1-c1ccccc1`, for which the Percent Effect in experiment [1] was -3.6%; in [2], 5.48%; in experiment [3], 1.41%; in experiment [4] it was -7.75%; in the experiment on Trypanosoma cruzi, -6.27%; in experiment [5], -6.82%. Moreover, the Percent Effect in [6] is 14.7%; in the experiment filed under Homo sapiens it was 3.12%; in experiment [7], 0%; in experiment [8], 5%; in experiment [9] it was -2.26%.
